# Target: BBS5
# Assay: pooled miR-30 sensor sort-seq; sequence = guide strand
# Settings: shRNA
row,Sequence,sensor-assay potency score (higher = more potent)
1,AAATTTTGAATCTCTAATCTTT,-0.135
2,TTTTATCATATACATGTTCTTG,-0.69
3,TTTCCTTAACTGATTCTTGTAG,-0.239
4,TTCGACTGTCAGAGCTTCGAGC,-0.723
5,AACATATCCACCACTCTGCTGA,-0.129
6,TTCTACATCATCTTGAATTTGT,-0.245
7,TTAGTATATAGAGAGCTTCAGT,-0.624
8,TATCATATACATGTTCTTGTGG,-0.0827
9,TTAGAGTTAGCAGTCCTTGTTG,-0.252
10,TAAATATAAATTCAAAACGAGT,-1.56
11,TTGAATTTGTTCGACTGTCAGA,-0.412
12,TTTATCATATACATGTTCTTGT,0.705

# Target: BCAR3
# Assay: as above
# Settings: shRNA
row,Sequence,sensor-assay potency score (higher = more potent)
1,TAACCTTGTGATCTGTGGCATT,-0.946
2,TCTGATTGACTTGTGCACCTTT,0.95
3,TTGAGGGACAAGGCTCTTCTGT,-0.76
4,TTGAATTTCTCATATCTCTCTG,0.778
5,TCGCATTTGAAATTCAGTCTTG,-0.471
6,TTTTCTAACCTTGTGATCTGTG,-0.0388
7,TAGGAAGTCACCATCTCGCTGC,0.641
8,TGAATTTCTCATATCTCTCTGT,0.413
9,TTGAGGAACGGCACCTTGCAGG,-0.594
10,TTGGTGAACAGTTCTTTTGCAC,0.174
11,TTGCACGTTTCAACATTGCTGT,-0.296
12,TTGACTTGTGCACCTTTGCTGC,-0.561

# Target: BCL11A
# Assay: as above
# Settings: shRNA
row,Sequence,sensor-assay potency score (higher = more potent)
1,TATCATTTGATTGTCCACTTGA,0.591
2,TACTATATAATCTTAAACCTTT,-0.147
3,TGAAATTTGAACGTCTTGCCGC,0.0443
4,TTAATTGTCCTATCTGAGCAGG,-0.599
5,TAAAAGACAACATAGAATGTAT,0.0879
6,TTGCACTATATTATCCTGCCAA,-0.344
7,TTGACAACCAAGTAGATCTGGA,0.0039
8,TTCACATTTGTAAACGTCCTTC,-0.693
9,TAAACAATCGTCATCCTCTGGC,-0.0288
10,TAGCATAGGAATCAACATGAGT,-0.704
11,ATAACAAGTAGAAAGAACCATC,-0.773
12,TTATTTTATACTCAACCTCTGT,-0.873

# Reference: the OligoGym collection
